The whole screen tested about 310,000 compounds, of which about 1,200 (0.39%) were called active. These entries were drawn from the full list. Measured potencies and affinities stand elsewhere. A number with no mark means an inactive call. How the calls were made is not given here.

This test deals with Large T antigen (Simian virus 40) (UniProt P03070). Kind of test: TAg ATPase/helicase activity blockers – biochemical (AID 1903). The following applies: SV40 large T antigen ATPase/helicase inhibition assay; at 20 µM; active compounds read high.
Chain of Large T antigen (Simian virus 40) (P03070 whole entry, looked up): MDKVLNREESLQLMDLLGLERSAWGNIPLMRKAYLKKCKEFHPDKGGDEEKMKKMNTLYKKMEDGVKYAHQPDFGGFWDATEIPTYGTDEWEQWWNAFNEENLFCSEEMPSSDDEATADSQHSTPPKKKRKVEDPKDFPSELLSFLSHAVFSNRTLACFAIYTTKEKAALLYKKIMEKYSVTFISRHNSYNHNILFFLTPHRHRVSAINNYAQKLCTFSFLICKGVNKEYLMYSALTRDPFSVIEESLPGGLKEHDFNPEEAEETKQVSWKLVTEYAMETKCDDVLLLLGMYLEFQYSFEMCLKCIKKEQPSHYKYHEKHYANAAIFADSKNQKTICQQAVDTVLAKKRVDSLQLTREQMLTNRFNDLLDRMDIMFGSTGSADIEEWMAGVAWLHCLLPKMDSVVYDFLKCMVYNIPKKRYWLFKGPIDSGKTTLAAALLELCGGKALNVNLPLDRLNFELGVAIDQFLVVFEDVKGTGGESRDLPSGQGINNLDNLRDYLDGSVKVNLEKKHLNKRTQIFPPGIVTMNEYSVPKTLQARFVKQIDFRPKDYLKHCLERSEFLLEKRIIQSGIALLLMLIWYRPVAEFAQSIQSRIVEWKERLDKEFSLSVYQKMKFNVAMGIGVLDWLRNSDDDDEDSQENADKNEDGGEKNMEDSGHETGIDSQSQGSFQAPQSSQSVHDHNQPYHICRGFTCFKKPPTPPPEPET
For `CCCOC(=O)c1ccc(NC(=O)CSC2=Nc3ccccc3C3CC=NN23)cc1` (centres undefined), the inhibition was 7.1%.

As for `CCCCNC(=O)c1cc2c(C)cc(C)cc2[nH]1`, the inhibition is 4.47%.

Turning to `COc1ccc(S(=O)(=O)n2nc(-n3c(C)ccc3C)c3c(F)cccc32)cc1OC`, the inhibition is 2.54%. The result for `COc1ccc(S(=O)(=O)N2CCN(c3ccc(C)cc3C)CC2)cc1OC` reads 7.1%; that for `CCn1cc(C(=O)N2CCN(c3ccc(OC)cc3)CC2)c(=O)c2cc(S(=O)(=O)N3CCCCC3)ccc21`, 15.4%; that for `CN1CCN(C(=O)C2CCCN(S(=O)(=O)c3ccccc3)C2)CC1` (centres undefined), 7.31%. `CC1Cc2cc(/C=C3/SC(=S)N(C)C3=O)ccc2O1` (centres undefined): the inhibition is 0.875%. For `O=C(COc1ccc2c3c(c(=O)oc2c1)CCCC3)N1C[C@H]2C[C@@H](C1)c1cccc(=O)n1C2`, the inhibition was 3.64%. In the case of `N#C/C(=C\c1cccnc1)C(=O)Nc1ccc(Cl)cc1`, the inhibition was 14.4%. For the compound `CCN(CC)C1CC(=O)N(c2cccc(C)c2)C1=O` (centres undefined), the inhibition is 0.27%.

As to `O=C1CC(N2CCSCC2)C(=O)N1c1cccc(Br)c1` (centres undefined), the inhibition was 10.7%. `COC(C/C=C\[C@H](O)[C@@H](C)OCc1ccccc1)OC`: the inhibition was 2.9%. On to `CC1(C)Cc2c(c(N3CCOCC3)nc3sc(-c4ccc(C(=O)O)o4)c(N)c23)CO1`, for which the inhibition was 21.9%.

In the case of `COC(=O)c1ccc(-c2sc3nc(N4CCOCC4)c4c(c3c2N)CC(C)(C)OC4)o1`, the inhibition was -1.68%. Consider `COC(=O)c1ccccc1NS(=O)(=O)c1ccc(Cl)nc1`, for which the inhibition was 4.72%. As to `N#CC1=C(N)OC2=C(C(=O)CCC2)C1c1cccs1` (centres undefined), the inhibition is 23%. As to `O=C(NCC(c1cccnc1)N1CCN(c2ccccc2)CC1)C1CCCCC1` (centres undefined), the inhibition is 2.45%.

As to `O=C(NCC(c1cccnc1)N1CCN(c2ccc(F)cc2)CC1)C1CCCCC1` (centres undefined), the inhibition is 18.4%. For the compound `CCN(c1ccccc1)c1nc2ccsc2c(=O)s1`, the inhibition was 3.95%.

Take `COc1ccc(S(=O)(=O)N2CC=C(C(=O)Nc3ccc(NC(C)=O)cc3)CC2)cc1`: the inhibition was 8.65%. For the compound `COc1ccc(N(CC(=O)NCCC2=CCCCC2)S(C)(=O)=O)cc1`, the inhibition was 1.47%. In the case of `NS(=O)(=O)c1ccc(NC(=O)COC(=O)COc2ccccc2)cc1`, the inhibition was 3.76%. The result for `CCCc1nnc(NC(=O)C(C)N2C(=O)C3C4C=CC(C4)C3C2=O)s1` (centres undefined) reads 4.05%; that for `Cc1ccc(-n2nnnc2C(Cl)c2nnnn2-c2ccc(C)cc2)cc1`, 7.23%. For `c1ccc(-c2nnnn2-c2ccccc2)cc1`, the inhibition was 12.4%. As for `c1ccc(-n2nnnc2Cc2nnnn2-c2ccccc2)cc1`, the inhibition is -7.53%.

On to `Cc1ccc(-c2nnnn2-c2ccc(C)cc2)cc1`, for which the inhibition is -0.57%.

As for `COc1cc(OC)cc(C(=O)N[C@H](C(=O)Nc2cccc(S(=O)(=O)N3CCCC3)c2)C(C)C)c1`, the inhibition is 11.5%. As to `O=C(Nc1cccc(-c2cn3c(n2)SCC3)c1)c1ccc(Br)o1`, the inhibition is 7.7%. Turning to `COc1ccccc1OCCC(=O)NCc1ccc2c(c1)OCO2`, the inhibition is 8.06%. The result for `Cc1[nH]c2ccccc2c1C(=O)COC(=O)c1cccc(S(=O)(=O)N2CCCCC2)c1` reads 7.32%; that for `CC(=O)Nc1ccc(N/C=C2/CCCC2=O)cc1`, 16.2%. The result for `Cc1ccc(N/C=C2\CCCCC2=O)c(C)c1` reads 8.76%; that for `Cc1ccccc1NC(=S)NCc1ccccc1`, 7.25%.

Regarding `CCOC(=O)c1cccc(Nc2nc(-c3cccnc3)nc3ccccc23)c1`, the inhibition is 6.16%.

Turning to `COc1ccc(CNC(=O)CSc2nnc(C)c(=O)[nH]2)cc1`, the inhibition was 8.06%.

Take `O=C1CC(Nc2ccccc2)C(=O)N1c1ccc(N2CCOCC2)cc1` (centres undefined): the inhibition was 6.8%. Regarding `O=C1CC(Nc2ccc(N3CCOCC3)cc2)C(=O)N1c1ccccc1` (centres undefined), the inhibition was 21.4%.

Consider `S=c1[nH]nc(C2CCCCC2)n1/N=C/c1ccc(Br)cc1`, for which the inhibition is 0.57%. Consider `CCOc1cc(CNCCO)cc(Br)c1OCc1cccs1`, for which the inhibition was 10.3%.

As for `CCN(CC)S(=O)(=O)c1ccc(NC(=O)c2cnccn2)cc1`, the inhibition is 19.6%. The result for `CCN(C(=O)CN1CCN(c2ccc(OC)cc2)CC1)c1c(N)n(Cc2ccccc2)c(=O)[nH]c1=O` reads 21.5%; that for `CCN(C(=O)CN1CCN(c2ccccc2)CC1)c1c(N)n(Cc2ccccc2)c(=O)[nH]c1=O`, 14.1%; that for `Cc1ccc(C(=O)N/C(=C\c2ccc3c(c2)OCO3)C(=O)Nc2ccc(C(=O)O)cc2)cc1`, 1.87%. Take `CCC1CCc2sc(C(=O)OCC(=O)N(CCOC)c3c(N)n(Cc4ccccc4)c(=O)[nH]c3=O)cc2C1` (centres undefined): the inhibition was 16.3%.

Regarding `COCCN(C(=O)COC(=O)c1cc2c(s1)CCCC2)c1c(N)n(Cc2ccccc2)c(=O)[nH]c1=O`, the inhibition was 4.52%. With `CCN1/C(=C2/SC(=S)N(NC(C)=O)C2=O)Sc2ccccc21`, the inhibition was 0.32%. The result for `Cc1ccc(-n2cc(CNCC3CC(=O)N(C4CC4)C3)c(-c3cccc(C)c3)n2)cc1` (centres undefined) reads 4.43%; that for `O/N=C/c1ccc2ccccc2c1`, 70.8%; that for `CCOc1ccc(N=Cc2ccc3ccccc3c2)cc1`, 21.9%. For `COc1ccc(S(=O)(=O)N(C)c2ccc(OC(=O)C(C)Oc3ccc(F)cc3)cc2)cc1` (centres undefined), the inhibition is 13%. As for `N/C(=N\N=C\c1ccc2c(c1)OCO2)c1nonc1N`, the inhibition was 7.74%. As for `Cc1cc(=O)oc2c(CN3CCCC3)c(O)ccc12`, the figure is 4.61%; as for `Cc1cc(=O)oc2c(CN(CC(C)C)CC(C)C)c(O)ccc12`, 15.8%. For `COc1ccc(CCN2C(=NC(=O)CC(C)C)SC3CS(=O)(=O)CC32)cc1` (centres undefined), the inhibition is 0.43%. `COc1cc(/C=N/NC(=O)c2cccs2)ccc1OCc1ccccc1`: the inhibition was -0.01%.

Consider `O=C(CNC(=O)c1cccc(F)c1)N/N=C/c1cccc([N+](=O)[O-])c1`, for which the inhibition was 16.8%. With `COc1cc(/C=N/NC(=O)c2cccc([N+](=O)[O-])c2)cc(OC)c1O`, the inhibition was 20.1%.

As for `COc1ccc(/C=N/NC(=O)c2nnn(-c3nonc3N)c2-c2cccs2)cc1OC`, the inhibition is 7.55%. Turning to `COc1cc(/C=N/NC(=S)Nc2cccc(C(=O)O)c2)cc(OC)c1OC`, the inhibition was 5.01%.

In the case of `COc1cccc(/C=N/NC(=O)c2cccs2)c1`, the inhibition is -1.95%.

Consider `COc1ccc(/C=N/NC(=S)Nc2cccc(C(=O)O)c2)cc1OC`, for which the inhibition was 19.3%. For the compound `CCCOc1ccc(/C=N/NC(=O)c2nnn(-c3nonc3N)c2-c2cccs2)cc1OC`, the inhibition was 10.3%. With `COc1cc(OC)c(C(=O)NCC2CCCO2)cc1OC` (centres undefined), the inhibition was -5.36%. As to `CS(=O)(=O)N1CCCC(C(=O)Nc2ccccc2F)C1` (centres undefined), the inhibition is 1.68%.

Consider `O=C(O)c1cccc(NC(=O)c2ccccc2NC(=O)c2ccccc2F)c1`, for which the inhibition was 9%. With `Cc1ccc(NC(=O)CN(C)CC(=O)Nc2ccccc2C#N)cc1`, the inhibition was 8.84%. `CC(Oc1ccc(Br)cc1)C(=O)O/N=C(\N)c1ccncc1` (centres undefined): the inhibition is 2.31%. With `COc1cccc(C(=O)C2CCCN(Cc3cn(C)nc3-c3ccccc3)C2)c1` (centres undefined), the inhibition is -3.2%. For the compound `COc1cc2[nH]c(-c3cccc(F)c3)cc(=O)c2cc1OC`, the inhibition is 16.1%. In the case of `CN(CC(=O)Nc1ccc(S(N)(=O)=O)cc1)Cc1ccccc1F`, the inhibition was 4.84%. Regarding `COc1cc(/C=N/NC(=O)c2ccccc2O)ccc1OCC(=O)Nc1ccccc1`, the inhibition is 13.3%.

Regarding `COc1ccc(/C=N/NC(=O)C2COc3ccccc3O2)cc1OC` (centres undefined), the inhibition was -1.14%. The result for `COc1ccc(/C=N/NC(=O)c2cnccn2)cc1O` reads 26.2%; that for `COc1ccc(/C=N/NC(=O)c2cccc([N+](=O)[O-])c2)cc1O`, 29.7%; that for `COc1cc(/C=N\NC(=O)C2COc3ccccc3O2)cc(OC)c1O` (centres undefined), 37.5%.

In the case of `O=C(CC1SC(=O)NC1=O)Oc1ccc(/C=N/NC(=O)c2ccccc2O)cc1` (centres undefined), the inhibition was 48.3%. For the compound `COc1cc(/C=N/NC(=O)c2cnccn2)cc(OC)c1OC`, the inhibition is -1.61%. `COc1ccc(/C=N/NC(=O)c2cccc([N+](=O)[O-])c2)cc1OC`: the inhibition was 22.1%. The result for `N#CCc1c(C#N)c(N)nc(N2CCOCC2)c1C#N` reads 5.53%. The result for `CN(Cc1ccccc1)S(=O)(=O)c1ccc(NC(=O)c2ccccc2C(=O)O)cc1` reads 4.64%; that for `Cc1ccc(Cn2cnc3sc4c(c3c2=O)CCC4)c(C)c1`, 9.2%; that for `O=C(N/N=C\C=C\c1ccc2c(c1)OCO2)C1COc2cc3ccccc3cc2O1` (centres undefined), 7.25%. `COc1ccc(C(=O)Nc2cc(C)on2)cc1OC`: the inhibition is 4.7%.

As to `O=C(O)c1sccc1Oc1ccc(NS(=O)(=O)c2ccccc2)cc1`, the inhibition was 9.58%. As for `O=C(OCc1nc2ccccc2[n+]([O-])c1C(=O)c1ccccc1)c1cccs1`, the figure is 8.13%; as for `COc1cc(/C=N/NC(=O)c2c(-c3ccccc3)noc2C)cc(OC)c1OC`, 0.27%. Consider `CCOc1ccc(/C=N/N(C)c2ccccc2)cc1OC`, for which the inhibition is 3.32%. As for `COc1cc(/C=N/NC(=O)c2cc[n+]([O-])cc2)ccc1O`, the figure is 27.9%; as for `COc1cc(/C=N/N(c2ccccc2)c2ccccc2)ccc1O`, 18.7%; as for `COc1ccc(/C=N/NC(=O)c2cc(C3CC3)[nH]n2)cc1OC`, 11.7%. The result for `COc1cc(C(=O)N/N=C/c2ccc(OC(=O)c3ccccc3)c(OC)c2)ccc1O` reads 23.2%; that for `CCOc1cc(/C=N/NC(=O)c2c(-c3ccccc3)noc2C)ccc1O`, 34.1%; that for `COc1cc(/C=N/NC(=O)c2cc(C3CC3)[nH]n2)cc(OC)c1OC`, 8.67%.

Values taken from PubChem BioAssay AID1903 (Southern Research Specialized Biocontainment Screening …, 2009).
